Experimental data as given in PubChem BioAssay AID1159580 (chemical genetic matrix, 2015).
The campaign covered roughly 5,500 compounds. About 2,000 (36%) were called active. About 18% were inconclusive and are not listed. Cut-off read from the data, not from the text of the source: active = normalized growth mostly below about 0.91 (no sharp cut-off); inconclusive = no clear call, values can overlap the other calls; inactive = mostly above about 0.92. Some of the results follow.

Test: chemical genetic growth profiling, strain panel (AID 1159580);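 note: tested at 20 µM; growth read once vehicle control cultures reached saturation at 30 °C; 1 = growth at the plate median or of vehicle wells; lower values mean less growth of the strain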
Conditions: S. cerevisiae deletion strains, growth OD

Measured: normalized growth

CC1(C)C=Cc2cc(/C(N)=N\OC(=O)Nc3cccc(C(F)(F)F)c3)ccc2O1
inactive: locus YAR019C, strain CDC15, hits give low values 0.981 | locus YBL105C, strain PKC1, hits give low values 0.982 | locus YBR135W, strain CKS1, hits give low values 0.969 | locus YBR136W, strain MEC1, hits give low values 0.972 | locus YBR160W, strain CDC28, hits give low values 0.977 | locus YDL017W, strain CDC7, hits give low values 0.987 | locus YDL028C, strain MPS1, hits give low values 0.977 | locus YDL101C, strain DUN1, hits give low values 0.988 | locus YDL108W, strain KIN28, hits give low values 0.977 | locus YDL132W, strain cdc53, hits give low values 0.977 | locus YDL214C, strain PRR2, hits give low values 0.947 | locus YDR052C, strain DBF4, hits give low values 0.989 | locus YDR054C, strain cdc34, hits give low values 0.97 | locus YDR226W, strain ADK1, hits give low values 0.976 | locus YDR477W, strain SNF1, hits give low values 0.967 | locus YER123W, strain YCK3, hits give low values 0.866 | locus YER133W, strain GLC7, hits give low values 0.947 | locus YFL009W, strain cdc4, hits give low values 0.976 | locus YFL029C, strain CAK1, hits give low values 0.982 | locus YFR003C, strain YPI1, hits give low values 0.984 | locus YFR019W, strain FAB1, hits give low values 0.883 | locus YFR028C, strain CDC14, hits give low values 0.978 | locus YGR040W, strain KSS1, hits give low values 0.968 | locus YGR052W, strain FMP48, hits give low values 0.99 | locus YGR092W, strain DBF2, hits give low values 0.854 | locus YHR079C, strain IRE1, hits give low values 0.825 | locus YHR082C, strain KSP1, hits give low values 0.917 | locus YHR205W, strain SCH9, hits give low values 0.912 | locus YIL147C, strain SLN1, hits give low values 0.98 | locus YJL095W, strain BCK1, hits give low values 0.726 | locus YJL128C, strain PBS2, hits give low values 0.967 | locus YJL157C, strain FAR1, hits give low values 0.96 | locus YJR016C, strain ILV3, hits give low values 0.975 | locus YJR066W, strain TOR1 (second series), hits give low values 0.832 | locus YJR066W, strain TOR1, hits give low values 0.827 | locus YKL048C, strain ELM1, hits give low values 0.934 | locus YKL067W, strain YNK1, hits give low values 0.933 | locus YKL101W, strain HSL1, hits give low values 0.934 | locus YKL193C, strain SDS22, hits give low values 0.979 | locus YKL203C, strain TOR2, hits give low values 0.991 | locus YLR133W, strain CKI1, hits give low values 0.937 | locus YLR403W, strain SFP1, hits give low values 0.949 | locus YML070W, strain DAK1, hits give low values 0.887 | locus YMR001C, strain CDC5, hits give low values 0.98 | locus YMR205C, strain PFK2 (second series), hits give low values 0.93 | locus YMR277W, strain FCP1, hits give low values 0.987 | locus YNL006W, strain LST8, hits give low values 0.985 | locus YNL020C, strain ARK1, hits give low values 0.924 | locus YNL161W, strain CBK1, hits give low values 0.984 | locus YNL183C, strain NPR1, hits give low values 0.801 | locus YNL207W, strain RIO2, hits give low values 0.984 | locus YNL222W, strain SSU72, hits give low values 0.981 | locus YNL307C, strain MCK1 (second series), hits give low values 0.931 | locus YOL078W, strain AVO1, hits give low values 0.976 | locus YOL136C, strain PFK27, hits give low values 0.903 | locus YOR061W, strain CKA2, hits give low values 0.945 | locus YOR119C, strain RIO1, hits give low values 1.04 | locus YOR231W, strain MKK1, hits give low values 0.823 | locus YOR329C, strain SCD5, hits give low values 0.988 | locus YPL031C, strain PHO85, hits give low values 0.935 | locus YPL153C, strain RAD53, hits give low values 0.871 | locus YPL204W, strain HRR25, hits give low values 0.903 | locus YPL209C, strain IPL1, hits give low values 0.98 | locus YPR025C, strain CCL1, hits give low values 0.978 | locus YPR106W, strain ISR1, hits give low values 0.981 | locus YPR111W, strain DBF20, hits give low values 0.963 | strain NNK1, hits give low values 0.993 | strain TSCII, hits give low values 0.979
active: locus YHR030C, strain SLT2, hits give low values 0.426 | locus YLR113W, strain HOG1, hits give low values 0.832 | locus YPL256C, strain CLN2, hits give low values 0.831
